About 83,000 compounds went through this panel and 20% of them were active in at least one assay; those are over-represented in the sample as a whole.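 Plates (96-well) were seeded with cells, treated with compound at one concentration, and incubated for 48 hours before percent growth was determined.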 Unmarked numbers belong to inactive results. Active and inactive are the calls of the source. How the source made its calls: active means growth percent below 10; inactive means the rest.
Assays:
Assay in all cases: NCI-60 one-dose screen, 48 h (100 = growth as untreated, 0 = no growth, -100 = all killed)
Settings in all cases: 10 µM unless noted
DU-145 prostate = test system: DU-145 prostate
K-562 leukemia = test system: K-562 leukemia
MALME-3M melanoma = test system: MALME-3M melanoma
MDA-MB-231 breast = test system: MDA-MB-231 breast
RXF 393 renal = test system: RXF 393 renal
SF-268 CNS = test system: SF-268 CNS
SF-295 CNS = test system: SF-295 CNS
SF-539 CNS = test system: SF-539 CNS
UACC-257 melanoma = test system: UACC-257 melanoma
M14 melanoma = test system: M14 melanoma
HCT-15 colon = test system: HCT-15 colon
HT29 colon = test system: HT29 colon
SNB-75 CNS = test system: SNB-75 CNS
SNB-19 CNS = test system: SNB-19 CNS
U251 CNS = test system: U251 CNS
PC-3 prostate = test system: PC-3 prostate
SK-MEL-5 melanoma = test system: SK-MEL-5 melanoma
UACC-62 melanoma = test system: UACC-62 melanoma
LOX IMVI melanoma = test system: LOX IMVI melanoma
SK-MEL-28 melanoma = test system: SK-MEL-28 melanoma

Row | SMILES | growth (DU-145 prostate) | growth (K-562 leukemia) | growth (MALME-3M melanoma) | growth (MDA-MB-231 breast) | growth (RXF 393 renal) | growth (SF-268 CNS) | growth (SF-295 CNS) | growth (SF-539 CNS) | growth (UACC-257 melanoma) | growth (M14 melanoma) | growth (HCT-15 colon) | growth (HT29 colon) | growth (SNB-75 CNS) | growth (SNB-19 CNS) | growth (U251 CNS) | growth (PC-3 prostate) | growth (SK-MEL-5 melanoma) | growth (UACC-62 melanoma) | growth (LOX IMVI melanoma) | growth (SK-MEL-28 melanoma)
1 | O=c1[nH]c(=S)c2c(n1CCCO)CCC2 | 108% | 93.4% | 92.9% | 102% | 113% | 100% | 102% | 104% | 96.7% | 97% | 101% | 104% | 88% | 102% | 101% | 103% | 101% | 97.2% | 96.5% | 111%
2 | COc1ccc(Cn2c(Br)c3c(c2-c2cc(OC)c(OC)c(OC)c2)CCc2sc(N)nc2-3)cc1 | 12.4% | 4.43% (active) | 47.7% | 12.6% | -0.407% (active) | 44.3% | 43.7% | -13.5% (active) | 57.5% | 12% | 18.8% | -12.4% (active) | -0.745% (active) | 55.4% | 21.8% | 28.8% | 10.1% | 25.5% | 33.5% | 33.9%
3 | O=c1ccc2ccccc2o1 | 112% | 112% | 110% | 100% | 116% | 102% | 97.7% | 102% | 101% | 104% | 98% | 102% | 89.4% | 112% | 104% | 82.2% | 107% | 98.4% | 109% | 108%
4 | N#C/C(=C\c1ccc[nH]1)c1cc2ccccc2[nH]1 | 80% | 42.5% | 88% | 59.7% | 92.5% | 78.1% | 53.7% | 79.7% | 69.9% | 80.3% | 50.2% | 80.2% | 62.2% | 78.5% | 69.7% | 58% | 57.2% | 67.8% | 75.2% | 98.5%
5 | COc1cccc(C2C3=C(COC3=O)N(CCO)c3cc4c(cc32)OCO4)c1 (stereo not given) | 0.613% (active) | 21% | 82.4% | 34.6% | -14.5% (active) | 38.3% | -13.8% (active) | -19.1% (active) | 35.5% | -24.2% (active) | 18.2% | 0.226% (active) | -19.9% (active) | 25.6% | 18.2% | 32.4% | 30.8% | 18.3% | 53.8% | 50.5%
6 | Cc1ccc(S(=O)(=O)N2CCc3ccc(O)c4c3C2Cc2ccc3c(c2-4)OCO3)cc1 (stereo not given) | 10.3% | 15.1% | 61.8% | 6.15% (active) | 0.195% (active) | 37.2% | 14.3% | 3.96% (active) | 45.6% | 5.43% (active) | 30.6% | 52.3% | 5.09% (active) | 52.3% | 12.7% | 26.8% | 25.9% | 22.1% | 35.6% | 44.4%
7 | O=C(CCc1nnc2sc(-c3ccccc3)nn12)c1nc2ccccc2[nH]1 | 106% | 5.84% (active) | 93.7% | 97.2% | 107% | 116% | 77.1% | 78.9% | 100% | 96.3% | 98.5% | 62.1% | 83.9% | 104% | 88.7% | 85.7% | 92.4% | 102% | 88.3% | 103%
8 | COc1cc2oc(-c3ccc(O)cc3)cc(=O)c2c(O)c1I | 104% | 92.6% | 115% | 99% | 138% | 105% | 97% | 100% | 96.6% | 110% | 100% | 107% | 99% | 95.9% | 97% | 97.5% | 101% | 102% | 107% | 108%
9 | COc1ccc(NS(=O)(=O)c2ccc(-c3cnc(C4CC4)o3)cc2)cc1 | 81.2% | 22.8% | 58.3% | 69.7% | 83.9% | 73.2% | 50% | 65.2% | 72.5% | 40.9% | 29.7% | 19% | 44.9% | 67.8% | 56.5% | 67% | 51.3% | 49.4% | 50.8% | 66.3%
10 | COc1cc(C2C3=C(COC3=O)N(CCO)c3cc4c(cc32)OCO4)cc(OC)c1O (stereo not given) | 11.3% | 27.9% | 35.3% | 54% | 13.1% | 51.1% | 8.07% (active) | 12.7% | 14.5% | 9.86% (active) | 44.8% | 8.44% (active) | -11.3% (active) | 41.5% | 21.4% | 29.5% | 29.3% | 26.2% | 40.1% | 59.5%
11 | O=c1oc2ccccc2cc1-c1csc(N=Nc2c(O)[nH]c3ccc(Br)cc23)n1 | 109% | 111% | 99% | 95.6% | 115% | 101% | 101% | 99.5% | 97.3% | 105% | 105% | 109% | 86.2% | 95.8% | 103% | 102% | 96.5% | 95% | 99.9% | 101%
12 | COc1ccc2c(c1)c(=O)oc1c(C)c(OCC(C)=O)ccc12 | 86.8% | 102% | 112% | 114% | 103% | 85.6% | 93.9% | 94.3% | 96.2% | 112% | 86.7% | 103% | 108% | 101% | 90% | 83.3% | 103% | 64.3% | 94.7% | 106%
13 | O=C(NC1CC1)c1cc2n(n1)CC(c1ccccc1)N2 (stereo not given) | 107% | 103% | 104% | 91.3% | 95.6% | 95.2% | 91.8% | 96.3% | 98.3% | 101% | 95.3% | 107% | 91.2% | 100% | 102% | 98.8% | 99.4% | 88.4% | 98.3% | 107%
14 | Cc1ccccc1-n1nnc(C(=O)Nc2ccc(-c3ccccc3)cn2)c1C | 54.3% [50 µM] | 26.5% [50 µM] | 39.6% [50 µM] | 63.1% [50 µM] | 74.7% [50 µM] | 68.7% [50 µM] | 38.9% [50 µM] | 72.3% [50 µM] | 25.5% [50 µM] | 41.8% [50 µM] | 39.8% [50 µM] | 28.1% [50 µM] | 83.6% [50 µM] | 62.6% [50 µM] | 64.9% [50 µM] | 40.5% [50 µM] | -41.8% [50 µM] (active) | 45.6% [50 µM] | 48.1% [50 µM] | 56.8% [50 µM]
15 | CCN(CC)c1ccc2c(c1)OS(=O)(=O)N=C2 | 108% | 101% | 98.1% | 134% | 119% | 97.7% | 99.4% | 99.9% | 103% | 98.6% | 102% | 111% | 87.9% | 101% | 99.3% | 100% | 99.5% | 101% | 89.2% | 105%

Source: PubChem BioAssay (NCI)
